Measurements taken from PubChem BioAssay AID940 (Emory University Molecular Libraries Screening Center, 2007).
“And” between values parts separate entries of the source, which are not always exact repeats. Equal entries are not always repeated. In all, about 260,000 compounds went through this assay and about 2,200 (0.85%) were called active.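 Rule for the calls: active = compounds whose cAMP rise, as percent of the full-agonist control response, exceeds 60; inactive = the rest.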 Shown is part of a subset that was picked to be rich in actives. Some structures have more than one record in an assay (separate samples or runs), and their calls can disagree.

biological target: Prostaglandin E2 receptor EP2 subtype (Homo sapiens) (UniProt P43116); experiment: EP2 receptor modulators, cAMP readout, primary screen, cell-based, HTRF cAMP, PGE2 stimulation (AID 940); settings: EP2-expressing cells, cAMP HTRF FRET, PGE2 co-stimulation; at 25 µM; stronger effect = higher value;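 note: rat C6 glioma line stably carrying human EP2 under a CMV promoter; the protocol text gives 20 µM as final concentration; 100% = response of wells given 1 µM PGE2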
Sequence (P43116 whole entry, looked up): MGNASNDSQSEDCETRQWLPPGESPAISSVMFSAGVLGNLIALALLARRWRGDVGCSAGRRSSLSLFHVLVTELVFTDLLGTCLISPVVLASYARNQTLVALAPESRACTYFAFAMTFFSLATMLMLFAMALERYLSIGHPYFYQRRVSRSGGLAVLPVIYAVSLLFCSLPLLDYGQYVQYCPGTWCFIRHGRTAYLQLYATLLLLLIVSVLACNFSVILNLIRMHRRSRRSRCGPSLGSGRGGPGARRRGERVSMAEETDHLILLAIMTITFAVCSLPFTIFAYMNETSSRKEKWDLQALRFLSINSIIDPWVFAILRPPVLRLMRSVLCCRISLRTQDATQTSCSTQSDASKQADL

induction, 64.2% (active) and 17.8% (inactive):
CC[C@H]1OC(=O)[C@H](C)[C@@H](O[C@H]2C[C@@](C)(OC)[C@@H](O)[C@H](C)O2)[C@H](C)[C@@H](O[C@@H]2O[C@H](C)C[C@H](N(C)C)[C@H]2O)[C@](C)(O)C[C@@H](C)[C@@H]2N[C@@H](COCCOC)O[C@H]([C@H]2C)[C@]1(C)O

induction, active:
Cc1nn2c(c1-c1ccccc1)N=C(c1ccco1)CC2c1ccccc1 (centres undefined) 83.8%
CCOC(=O)C1=C(CN2CCc3ccccc32)NC(=O)NC1c1ccc(Cl)cc1 (centres undefined) 68.2%
CC(=O)c1ccc2c(c1)c1ccccc1n2CC(C)C 66.9%
O=c1c2ccccc2c(-c2ccccc2)nn1Cc1ccccc1 66.7%
CCCc1cc(-c2n[nH]c(=S)n2Cc2ccccc2)cs1 87.8%
CCOC(=O)c1c(C2CC2)csc1NC(=O)CSCc1c(C)noc1C 75.9%
CCN1CCN(c2c(Cl)cccc2NC(=O)c2ccc(Br)o2)CC1 74.4%
CCOC(=O)c1c(N)nn(C(=O)c2ccccc2)c1-c1ccccc1 69.9%
C=CC1(C)CC(=O)C2(O)C(C)(O1)C(OC(C)=O)C(O)C1C(C)(C)CCC(O)C12C (centres undefined) 102%
CSc1nc2ccccc2c(=O)n1Cc1ccc(F)cc1 80.8%
CCCCCn1c(SCCC(C)C)nc2c1c(=O)[nH]c(=O)n2C 69.2%
CCOc1ccc(NC(=O)CSc2ncnc3c2sc2ccccc23)cc1 78.8%

induction, inactive:
Cc1sc2ncnc(NCC(=O)O)c2c1C 2.64%
Cc1ccc(NC(=O)c2c(NC(=O)CCC(=O)O)sc3c2CCCCC3)cc1 12.1% and -20.9%
CN(C(=O)C1CCCCC1)c1nc(-c2ccc(Cl)cc2)cs1 -0.87%
Cc1ccc(NC(=O)CSc2nnnn2-c2ccc3c(c2)OCO3)cc1 -41.6%
CCn1c(SCC(=O)Nc2cccc3ccccc23)nc2c1c(=O)n(C)c(=O)n2C -26.4%
Cc1ccc(Cn2c3ccccc3n3c(SCC(=O)N4CCc5ccccc54)nnc23)cc1 -8.29%
C=CCNC(=O)[C@H]1C=CCN1S(=O)(=O)c1ccc(F)cc1 -8.27%
CN(C)c1ccc(/C=N/N(Cc2ccccc2)c2ccccc2)cc1 23.9%
O=Cc1ccc(Oc2cccc(C(F)(F)F)c2)nc1 16.6%
COc1ccc(CN2CCCCC2C)cc1OC (centres undefined) 1.32%
N#Cc1c(NC(=O)CSc2nc3ccccc3c(=O)n2Cc2ccco2)sc2c1CCCC2 -3.51%
COC(=O)C1NN=C(C(=O)c2ccc(Br)cc2)C1c1cccc(Br)c1 (centres undefined) 0.95%
COc1cc(OC)cc(OCC(O)Cn2c(C)nc3ccccc32)c1 (centres undefined) -45%
COc1ccccc1NC(=O)COc1ccc(/C=C/C2=CCN(C)CC2)cc1OC -73.1%
COc1nc(C)c(CC(=O)Nc2ccc3[nH]c4c(c3c2)CCCC4)c(OC)n1 -85%
CCC1(CC)Cc2ccccc2-c2nc3ccccc3c(=O)n21 22.9%
COc1cc(C#N)ccc1OCc1nc(-c2ccccc2)no1 -64.5%
Cc1cc(NC(=O)CSc2nnc3c4c5c(sc4nc(C(C)C)n23)CCCC5)no1 0.87%
Cc1ccccc1N(C(=O)c1ccco1)C(C(=O)NC1CCCC1)c1ccco1 (centres undefined) 15%
CNc1ncnc2c1ncn2[C@@H]1O[C@H](CO)[C@H](O)C1O (some centres undefined) 15.2%
COc1ccc(-c2csc(N3N=C(C)CC3=O)n2)cc1 -82.9%
COC(=O)c1ccc(S(=O)(=O)N(CCO)Cc2ccccc2)n1C -22.6%
CN(C(=O)Cc1ccccc1F)c1nc2c(s1)CCc1occc1-2 -25.4%
COC(=O)c1ccccc1NC(=O)CSc1nnnn1C 20.6% and 0.97%
CCOc1ccc(-c2nc(-c3cc4ccccc4[nH]c3=O)no2)cc1 -8.73%
Cc1cc(C)cc(NS(=O)(=O)c2ccc(Oc3ncc(C(F)(F)F)cc3Cl)cc2)c1 57.5%
c1ccc(C(c2nnnn2Cc2ccc3c(c2)OCO3)N2CCN(C3CCCCC3)CC2)cc1 (centres undefined) -64.5%
CCOC(=O)c1sc2nc(C)[nH]c(=O)c2c1C 15.6%
CCOC(=O)C1=C(CNC2CCCCC2)NC(=O)NC1c1cc(C)ccc1C (centres undefined) 34.3%
COC(=O)CSc1nnc(CSc2nc(C)cc(C)n2)n1-c1ccc(C)cc1 -20.7%
Fc1ccc(CSc2nnc(-c3cc4c(s3)-c3ccccc3CC4)o2)cc1 1.98%
Cc1cc(C)nc(SCCn2c(N3CCC(C)CC3)nc3c2c(=O)[nH]c(=O)n3C)n1 1.48%
CCn1c(SCC(=O)Nc2cc(Cl)ccc2Cl)nc2sc(C)c(C)c2c1=O 8.59%
S=C1Nc2cc(Cl)ccc2Sc2ccccc21 11.7%
Cc1ccccc1OCCCC(=O)Nc1nnc(C2CCCCC2)s1 -40.5%
O=C(NCCc1ccco1)c1nn(Cc2ccccc2)c(=O)c2ccccc12 44.9%
CCCc1nc(SCC(=O)N2CCCC2)c2c(C)c(C)sc2n1 1.9%
CCCCCCn1c(SCC(=O)c2ccccc2)nc2c1c(=O)[nH]c(=O)n2C -0.64%
COc1cccc(/C(O)=C2/C(=O)C(=O)N(CCN(C)C)C2c2ccco2)c1 (centres undefined) 2.05%
CCCNc1ncnc2sc(C)c(C)c12 17.6%
COc1cccc(CN2CCN(C(=O)CCn3nnc4ccccc43)[C@@H](C)C2)c1 -13.9%
O=c1c2ccccc2c(-c2ccccc2)nn1-c1ccccn1 11.6%
CC1(C)Cc2c(C#N)c(SCc3nc4ccccc4[nH]3)nc(N3CCOCC3)c2CO1 -21.7%
CN(C(=O)CSc1nc(C2CC2)nc2ccccc12)c1nc(-c2ccccc2)cs1 0.29%
COc1ccc2[nH]cc(CCNC(=O)C3CCN(c4nc5ccccc5n4C)CC3)c2c1 -102%
COc1cc(C2NC(=O)NC(C)=C2C(=O)Nc2cc(Cl)ccc2C)cc(OC)c1OC (centres undefined) -22.7%
